# Hits are enriched below; roughly 2.2% of the tested compounds scored in any of these assays.
# TLR4-MyD88 BLA: blocks binding of human TLR4 to MyD88 | O00206+Q99836 | HeLa CL3-4 TLR4/MyD88 BLA complementation, FRET ratio | inhibition, % at 8.4 µM | 200,000 compounds, 0.18% hits | AID 861; in the data active means inhibition above about 25%;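 further: 0% = vehicle and 100% = reference inhibitor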
# TLR9-MyD88 block: blocks human TLR9 binding to MyD88; inhibition, % at 4.98 µM; 340,000 compounds, 0.21% hits; CHO BLA complementation TLR9-MyD88, CCF4 FRET ratio;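 active means inhibition above the mean over all tested compounds plus 3 SD, cut at about 21% in these data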;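 further: 0% = DMSO only wells and 100% = clavulanate BLA inhibitor control wells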
# Target sequence (Q99836 whole entry, looked up): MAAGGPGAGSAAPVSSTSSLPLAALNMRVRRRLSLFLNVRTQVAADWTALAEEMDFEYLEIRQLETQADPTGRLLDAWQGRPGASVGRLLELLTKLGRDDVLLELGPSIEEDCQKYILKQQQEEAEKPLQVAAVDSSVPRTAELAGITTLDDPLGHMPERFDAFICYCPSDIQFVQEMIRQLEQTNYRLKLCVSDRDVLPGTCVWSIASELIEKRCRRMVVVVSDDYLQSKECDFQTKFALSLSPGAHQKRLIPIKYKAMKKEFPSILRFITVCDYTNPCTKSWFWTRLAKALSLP
# Target sequence (Q9NR96 whole entry, looked up): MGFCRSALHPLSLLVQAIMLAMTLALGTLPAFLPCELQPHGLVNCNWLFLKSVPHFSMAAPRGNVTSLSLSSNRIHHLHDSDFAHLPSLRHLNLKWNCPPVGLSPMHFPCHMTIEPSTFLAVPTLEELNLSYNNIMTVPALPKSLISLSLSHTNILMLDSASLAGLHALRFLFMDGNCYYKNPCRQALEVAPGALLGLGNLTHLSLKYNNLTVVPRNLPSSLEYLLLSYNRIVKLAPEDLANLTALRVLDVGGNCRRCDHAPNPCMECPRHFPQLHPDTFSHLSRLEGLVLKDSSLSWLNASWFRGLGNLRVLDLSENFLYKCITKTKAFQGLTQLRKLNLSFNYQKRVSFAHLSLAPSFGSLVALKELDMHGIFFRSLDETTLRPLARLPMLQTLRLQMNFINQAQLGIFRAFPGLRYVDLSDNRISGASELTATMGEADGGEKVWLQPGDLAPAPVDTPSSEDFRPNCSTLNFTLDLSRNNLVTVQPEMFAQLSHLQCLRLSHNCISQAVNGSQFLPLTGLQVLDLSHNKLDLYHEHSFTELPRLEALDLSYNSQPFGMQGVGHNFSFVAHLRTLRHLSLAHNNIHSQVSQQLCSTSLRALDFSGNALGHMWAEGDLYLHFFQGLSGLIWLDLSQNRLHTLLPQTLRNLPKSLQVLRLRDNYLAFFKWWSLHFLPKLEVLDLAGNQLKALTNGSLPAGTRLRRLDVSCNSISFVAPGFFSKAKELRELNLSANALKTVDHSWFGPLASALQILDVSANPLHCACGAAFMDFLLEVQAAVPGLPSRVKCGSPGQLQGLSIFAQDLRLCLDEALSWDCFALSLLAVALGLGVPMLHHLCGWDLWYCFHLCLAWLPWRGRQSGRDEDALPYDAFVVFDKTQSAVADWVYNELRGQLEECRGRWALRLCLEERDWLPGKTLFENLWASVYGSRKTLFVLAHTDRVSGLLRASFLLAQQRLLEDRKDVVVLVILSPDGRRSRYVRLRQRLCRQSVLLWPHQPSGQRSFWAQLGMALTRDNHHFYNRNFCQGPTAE
# ANO1 block: inhibitors of mouse TMEM16A calcium-activated chloride channel | Q8BHY3 | HEK293 TMEM16A/YFP iodide influx fluorescence, ionomycin | normalized B-score (activity score, 25-100; higher = stronger inhibition) at 10 µM | 310,000 compounds, 1.2% hits;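 active means ratio plate-corrected score three or more library SD toward inhibition, starting fluorescence score within five deviations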;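 further: score derived from kinetic fluorescence span divided by baseline fluorescence per well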
# TMEM16A act: mouse TMEM16A channel activation, primary screen; B-score at 10 µM; Q8BHY3; HEK293 TMEM16A/YFP-H148Q/I152L, iodide quench fluorescence; active compounds read low; 340,000 compounds, 0.3% hits; AID 623877;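 active means fluorescence-ratio B-score plate-corrected deviation score at least 3 library SD below zero, with starting fluorescence score within 5 deviations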;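 further: channel opened by trigger with iodide after compound preincubation; score built on the fluorescence ratio of max minus min over baseline; more negative score means more quench and so TMEM16A activation or potentiation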
# NOD2-RIPK2 inh: inhibitors of human NOD2-RIPK2 interaction | inhibition, % at 4.98 µM | O43353 | CHO BLA complementation NOD2-RIPK2, CCF4 ratio | 360,000 compounds, 0.38% hits; in the data active means inhibition above about 21%;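 further: 0% = vehicle only and 100% = reference blocker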
# GRK2 inh: human GRK2 inhibition via aptamer displacement; bead flow cytometry, FAM-aptamer displacement from GRK2; inhibition of aptamer binding, % at 10 µM; 330,000 compounds, 0.59% hits; AID 488847;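 active means inhibition of aptamer binding above 40%, roughly 3 SD of noise, on plates passing a quality check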;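 further: median bead fluorescence of bound FAM aptamer so fluorescent compounds give negative values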
# * = called active by the depositor; i = inactive; . = not tested or not shown.
SMILES,TLR4-MyD88 BLA,TLR9-MyD88 block,ANO1 block,TMEM16A act,NOD2-RIPK2 inh,GRK2 inh
Cc1ccccc1-[n+]1c(-c2ccccc2)cc(-c2ccccc2)cc1-c1ccccc1,.,6,100*,i,5,.
CC1CN=C(Nc2ccc(F)cc2)S1 (stereo not given),4,-5,i,-4.6*,2,2
CSc1ccc(C(=O)C2CCCN(Cc3cc4ccccc4[nH]3)C2)cc1 (stereo not given),-4,3,25*,i,-4,0
NC(Cc1ccc(F)cc1)c1csc(Nc2ncccn2)n1 (stereo not given),.,.,.,.,-2,.
Nc1ccccc1-[n+]1c(-c2ccccc2)cc(-c2ccccc2)cc1-c1ccccc1,.,-4,i,-9*,-9,0
CC(C)NC(=O)Cn1cc(C(=O)c2ccccc2F)c2ccccc21,-4,-8,i,-5.3*,-5,1
CN1C[C@H](CO)C[C@@H]2c3cccc4[nH]cc(c34)C[C@H]21,.,-9,i,i,-4,0
CNc1ccc2oc(C[C@H]3O[C@@]4(CC[C@H]3C)O[C@H]([C@H](C)C(=O)c3ccc[nH]3)[C@H](C)C[C@H]4C)nc2c1C(=O)O,.,-13,100*,-37*,-17,0
Cc1ccc(C(O)(C(=O)OC(C)C)C(O)c2ccc(F)cc2)cc1 (stereo not given),.,.,.,.,0,.
CCOC(=O)c1cnc(SCc2ccc(Cl)c(Cl)c2)nc1N1CC1,.,0,.,i,1,.
ClC1=C(Cl)C2(Cl)C3C(Cl)C=CC3C1(Cl)C2(Cl)Cl (stereo not given),.,-6,.,-16*,-14,1
COC1/C=C/C=C(\C)Cc2cc(O)c(Cl)c(c2)N(C)C(=O)CC(OC(=O)C(C)C)C2(C)OC2C(C)C2CC1(O)NC(=O)O2 (stereo not given),.,-1,.,-5*,18,.
CCC(C)(O)C(=O)OC1C(=O)OC2CC3C(C)=CC(O)C(O)C3(C)C3C4(O)OCC23C1C(C)C4O (stereo not given),.,.,.,.,-3,.
O=C1NC(=S)N(c2ccc(F)cc2)C(=O)/C1=C\c1ccoc1,6,-9,.,i,7,.
c1cc2c(cc1N1CCCCC1)C1CC2CCN1 (stereo not given),.,-2,.,.,1,.
CCC(=NCCCN(CC)CC)c1c(O)n(C2CCCCC2)c(=O)[nH]c1=O,-11,3,100*,i,-1,0
O=C1NC(=S)N(c2ccc(F)cc2)C(=O)/C1=C/c1ccco1,.,.,i,.,.,99*
Cc1cccc(C)c1-n1nnnc1C(c1cccc2ccccc12)N1CCC2(CC1)C(=O)NCN2c1ccccc1 (stereo not given),.,.,.,.,2,.
CCCC1(CC(C)CC)C(=O)NC(=O)NC1=O (stereo not given),.,1,.,.,-14,.
Cc1ccc(CN2Cc3ccc(Br)cc3-n3nncc3C2)cc1,.,.,.,.,1,.
CC1(C)C[C@H]2C=C(C=O)[C@]3(C=O)C[C@]3(C)[C@H]2C1,2,8,100*,i,-10,9
COC(=O)C1CN(C#N)N(c2ccc(Cl)cc2)C12c1ccccc1-c1ccccc12 (stereo not given),4,10,i,i,58*,0
CC(=O)c1c(C)n(Cc2ccccc2Cl)c2ccc(O)cc12,-3,3,i,i,-15,1
C/C(CC(c1ccccc1)c1c(O)c2ccccc2oc1=O)=N\Nc1ccc([N+](=O)[O-])cc1[N+](=O)[O-] (stereo not given),.,-6,25*,i,-3,0
CCC(C)/C=C(C)/C=C/C1=CC2=C(Cl)C(=O)C(C)(OC(C)=O)C(=O)C2=CO1 (stereo not given),-6,7,100*,i,-7,0
Cc1nc2ccccn2c1P(=S)(c1ccccc1)c1ccccc1,.,.,.,.,7,.
Brc1ccc(-[n+]2c(-c3ccccc3)cc(-c3ccccc3)cc2-c2ccccc2)cc1,.,1,100*,i,1,0
COC(=O)C1C2c3ccccc3C(c3ccccc32)C1C(=O)OC (stereo not given),-13,-8,i,-8.8*,-7,3
CCOC(=O)c1cccc(C2=C(CNC(=O)c3nccs3)[C@H]3CC[C@@H](C2)N3Cc2ccccc2)c1,.,-5,.,.,-4,.
COc1ccc(N2C(=O)/C(=C/c3ccc(C)o3)C(=O)NC2=S)cc1,.,1,.,i,7,.
